# Reference: PubChem BioAssay AID624300 (Southern Research Specialized Biocontainment Screening …, 2012)
# The whole screen tested about 2,400 compounds, of which about 360 (15%) were called active.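 Rule for the calls: active = viability falls under 70% at one or more tested concentrations, taken as toxicity; inactive = viability stays over 70% at every dose.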 These entries were drawn from the full list. Entries with a potency or affinity are not part of this list.
# Assay: HeLa cell cytotoxicity, dose response, cytotoxicity control for MgcRacGAP inhibitor project (AID 624300)
# Details: CellTiter-Glo luminescence, 24 h; series mostly up to 100 µM
row,Structure (SMILES),outcome
1,CCOC(=O)c1c(C)[nH]sc1=S,inactive
2,CCN(CC)c1ccc(NC(=O)C2CCCC2)cc1,inactive
3,CCN(CC)c1ccc(NC(=O)Nc2ccccc2)cc1,inactive
4,CCN(CC)c1ccc(NC(=O)CSC(=O)c2ccccc2)cc1,inactive
5,CCN(CC)c1ccc(/C=N/O)cc1,inactive
6,CCN(CC)c1ccc(/C=N/N2CCOCC2)c(O)c1,inactive
7,CN(C)c1ccc(/C=N/N2CCN(Cc3ccccc3Cl)CC2)cc1,inactive
8,CCOc1cc(/C=C2\SC(=O)N=C2N)ccc1O,inactive
9,C=CCN(CC=C)C(=O)C1CCN(Cc2ccc(OCc3ccccc3)cc2)CC1,inactive
10,COc1ccc(N2CCN(C(=O)NC3CCCCC3)CC2)cc1,inactive
11,CC1=CC(C)(C)N(C(=O)CNC2CCCC2)c2cc(C)ccc21,inactive
12,COc1cc(/C=N\NC(=O)c2c(C)nc3cc(C)ccn23)ccc1O,inactive
13,COc1ccc(Nc2ccc3ccccc3c2)cc1,inactive
14,O=C(NN=Cc1ccc(O)cc1O)c1ccccc1NS(=O)(=O)c1cccs1,inactive
15,O=S1(=O)N=C(Nc2ccc(O)cc2)c2ccccc21,inactive
16,CN(C)c1ccc(NC(=O)CN2C(=O)c3ccccc3C2=O)cc1,inactive
17,COc1ccc(C=C2C(=O)c3ccccc3C2=O)cc1O,inactive
18,O=C1C(Cl)=C(NCCc2ccccc2)C(=O)c2ccccc21,inactive
19,COc1ccc(O/C(=N\S(=O)(=O)c2ccccc2)c2ccccc2)cc1,inactive
20,O=C(CNC(=O)c1cccnc1)N/N=C/c1ccc(O)cc1O,inactive
21,COc1cc(/C=C/C(=O)OCC(=O)c2ccc[nH]2)ccc1O,inactive
22,COCCNCC(=O)Nc1nc(C)cs1,inactive
23,Cc1ccc(CNc2ccc(N3CCOCC3)cc2)s1,inactive
24,CN(C1CCCCC1)S(=O)(=O)c1cccc2nsnc12,inactive

row,Structure (SMILES),outcome
1,COc1cc(/C=N/NC(=O)C2CCN(CC(O)COCc3ccccc3)CC2)ccc1O (stereo not given),inactive
2,COc1cc(/C=N/NC(=O)CNC(=O)c2ccco2)ccc1O,inactive
3,O=C(/C(=C/c1ccccc1)n1cncn1)c1ccc(Cl)cc1Cl,inactive
4,COc1cc(-c2nc3cnccn3c2Nc2ccc(C)cc2)ccc1O,inactive
5,Cc1ccn2c(Nc3ccc4c(c3)OCO4)c(-c3ccc(O)cc3)nc2c1,inactive
6,CCOc1ccc(N)cc1OC,inactive
7,Cc1cc(Cl)cc2sc(=S)[nH]c12,inactive
8,NC(=S)N/N=C/c1cccc(O)c1O,inactive
9,O=C(CNc1ccc2c(c1)OCO2)N/N=C\c1ccccc1Cl,inactive
10,Cc1ccc(C2CC(=O)N3CN(c4ccc(Br)cc4)CSC3=C2C#N)o1 (stereo not given),inactive
11,OC1CCN(C(=S)Nc2ccc(Nc3ccccc3)cc2)CC1,inactive
12,Nc1ccc(N2CCN(c3ccc(Cl)c(Cl)c3)CC2)cc1,inactive
13,CCN(Cc1ccncc1)Cc1ccc(OC)c(OC)c1,inactive
14,COc1ccc(NC(=O)n2ncc3c(C)cccc32)cc1OC,inactive
15,COc1ccc(NC2CCCN(C(=O)COc3ccc(Cl)cc3C)C2)cc1OC (stereo not given),inactive
16,CCCC(=Nc1ccc(N)cc1)C1=C(O)C(C(=O)OC)C(C)(C)CC1=O (stereo not given),inactive
17,COC(=O)NCC(c1ccc2c(c1)OCO2)N1CCN(c2ccc(OC)cc2)CC1 (stereo not given),inactive
18,COc1ccc(N2CCN(C(CNC(=O)CC(C)(C)C)c3ccc4c(c3)OCO4)CC2)cc1 (stereo not given),inactive
19,COc1cc2c(cc1N)-c1ccc(N)cc1C2=O,inactive
20,COc1cc(/C=C/CN2CCN(Cc3ccc(C)o3)C(CCO)C2)ccc1O (stereo not given),inactive
21,COc1ccc(/C=N/NC(=O)c2cc[n+]([O-])cc2)cc1O,inactive
22,Cc1ccc(O)c(C=Nc2ccc3[nH]ncc3c2)c1,inactive
23,Nc1ccc2nc(C3CCCCC3)[nH]c2c1,inactive
24,CCOC(=O)C1Nc2ccc(C(=O)O)cc2C2C=CCC12 (stereo not given),inactive

row,Structure (SMILES),outcome
1,CCOc1cc(/C=N/N2CCN(Cc3ccccc3)CC2)ccc1O,inactive
2,Cc1sc2nc(CN3CCOCC3)nc(N3CCOCC3)c2c1C,inactive
3,O=S(=O)(Nc1ccccc1F)c1cccc(NC(=S)NCCN2CCOCC2)c1,inactive
4,CCN(CC)c1ccc(NC(=O)CN(C)Cc2cccs2)cc1,inactive
5,CN(C)S(=O)(=O)c1cc(NC(=O)CNCCN2CCOCC2)ccc1Cl,inactive
6,O=C1/C(=C\c2ccccc2)CN(C(=O)CCN2CCCCC2)C/C1=C/c1ccccc1,inactive
7,COc1cc(/C=N/NC(=O)c2cc(C)oc2C)ccc1O,inactive
8,COC(=O)/C(=C/Nc1ccc(O)cc1)[N+](=O)[O-],inactive
9,Nc1ccc2c(c1)Cc1cc(N)c(Cl)cc1-2,inactive
10,COc1cc(C(C)n2nnc3ccccc32)ccc1O (stereo not given),inactive
11,COc1ccccc1OCCCCCCN1CCOCC1,inactive
12,COCCNC(=S)Nc1cc(OC)c(OC)cc1C#N,inactive
13,NS(=O)(=O)c1ccc(Nc2nc(-c3ccc(O)cc3)cs2)cc1,inactive
14,Cc1ccnc(Nc2nc(-c3ccc(O)cc3)cs2)c1,inactive
15,CC(=O)Nc1cccc(-c2csc(NCc3ccccc3)n2)c1,inactive
16,Cc1cc(NS(=O)(=O)c2ccc(Nc3nc(-c4ccc(O)cc4)cs3)cc2)no1,inactive
17,Cc1cc(O)ccc1Nc1nc(-c2cccs2)cs1,inactive
18,Oc1ccc(-c2csc(Nc3ccccn3)n2)cc1,inactive
19,Cc1nc2ncccn2c1-c1csc(Nc2ccc(O)cc2)n1,inactive
20,CC(C)Oc1ccc(OCCn2c(=S)[nH]c3c(N)ncnc32)cc1,inactive
21,CSc1ccccc1NC(=O)CN(C)C(C)C(=O)NCc1ccc2c(c1)OCO2 (stereo not given),inactive
22,COc1cc(/C=C/C(=O)OCC(=O)Nc2ccc3c(c2)OCO3)ccc1O,inactive
23,Nn1c(=S)[nH]c2sc3c(c2c1=O)CCCC3,inactive
24,Cc1cc(C)c(OCC(O)CN2CCN(C(=O)c3ccccc3)CC2)c(C)c1 (stereo not given),inactive

row,Structure (SMILES),outcome
1,COc1nc(Nc2ccc(O)cc2)nc(OC(C(F)(F)F)C(F)(F)F)n1,inactive
2,O=C(c1cccc(F)c1)N1CCN(Cc2cccc(Br)c2)CC1,inactive
3,OCCN1CCN(C(=S)Nc2cccc(C(F)(F)F)c2)CC1,inactive
4,N#CC1=C(S)N(c2ccc(F)cc2)C(c2cccs2)NC1=O (stereo not given),inactive
5,O=C(O)c1ccc(-c2ccc(/C=c3/sc4nc5ccccc5n4c3=O)o2)cc1Cl,inactive
6,O=S(=O)(c1ccc2ccccc2c1)N1CCN(C2CCN(Cc3ccccc3)CC2)CC1,inactive
7,O=C(CCCCCNC(=O)c1ccccc1)N/N=C/c1ccc(O)cc1O,inactive
8,O=S(=O)(O)c1cc(Cl)cc(N=Nc2ccc(O)cc2O)c1O,inactive
9,CCc1cc(-c2n[nH]c(CCC(=O)O)c2-c2nc3ccccc3n2C)c(O)cc1O,inactive
10,COc1ccc2c(c1)Sc1ccccc1N2,inactive
11,Cn1cnc2cc(NCc3ccccc3O)ccc21,inactive
12,CCN(CC)c1ccc(N=Cc2ccccc2[N+](=O)[O-])cc1,inactive
13,CC(=O)OCCNc1cc(N2CCN(C)CC2)c2noc3c2c1C(=O)c1ccccc1-3,inactive
14,CCOc1cc(/C=N\n2nnnc2N)ccc1O,inactive
15,CCOc1cc(/C=N/NC(=O)CCn2nc(C)cc2C)ccc1O,inactive
16,CCN(CC)c1ccc(NC(=O)COC(=O)Cc2ccsc2)cc1,inactive
17,Nc1c(/C=C2/C=CC(=O)C(O)=C2)c(=O)nc2sc(CC(=O)N3CCCC3)nn12,inactive
18,CC(=O)Nc1ccc(OC(=O)Cc2ccc(Cl)cc2)cc1,inactive
19,OCCCNC(=S)Nc1ccc(Nc2ccccc2)cc1,inactive
20,COc1cc(OC)c(OC)cc1CN1CCN(C(=O)c2cccc3ccccc23)CC1,inactive
21,O=c1cc(-c2ccc(O)c(O)c2)oc2cc(O)c(C3OC(CO)C(O)C(O)C3O)c(O)c12 (stereo not given),inactive
22,Oc1ccc(N2CCN(C(=S)NCCc3ccccc3)CC2)cc1,inactive
23,CC1(C)CNc2cc(N)ccc2S1,inactive
24,Nc1n[nH]c(=S)n1/N=C1/C(=O)Nc2ccccc21,inactive

row,Structure (SMILES),outcome
1,CC(C)N1CCN(C(=O)c2cccc(Cl)c2)CC1,inactive
2,Fc1ccc(CNCc2ccccc2Cl)cc1,inactive
3,C=CCc1cc(Cl)ccc1OCCN(C)C,inactive
4,Oc1ccc2ccc(Cl)cc2c1,inactive
5,CCN1CCN(CCCOc2ccc(Cl)cc2Br)CC1,inactive
6,CCn1nc(C)c(Br)c1C(=O)Sc1ccccc1Cl,inactive
7,Cc1c(NC(=O)CNCc2ccc3c(c2)OCO3)c(=O)n(-c2ccccc2)n1C,inactive
8,Nc1ccc(N=Nc2ccc(N)cc2)cc1,inactive
9,COc1cccc(OC)c1NC(=O)CN1CCN(C)CC1,inactive
10,COc1ccc(/C=N/NC(=O)c2cnccn2)cc1O,inactive
11,O=C(CNCc1ccco1)Nc1cccc(S(=O)(=O)N2CCCCC2)c1,inactive
12,Cc1cn([C@H]2C[C@H](O)[C@@H](CNCC3=Cc4cc(O)ccc4OC3)O2)c(=O)[nH]c1=O,inactive
13,CCN(c1ccccc1)S(=O)(=O)c1ccc(Cl)c(NC(=O)CN(C)C2CCN(C)CC2)c1,inactive
14,CN1CCC(N(C)CC(=O)Nc2ccc3c(c2)OC(F)(F)O3)CC1,inactive
15,COc1cc(/C=C/C(=O)OCC(=O)N2CCN(C(=O)c3ccco3)CC2)ccc1O,inactive
16,CCn1c(=O)c2c3c(sc2n2c(=S)[nH]nc12)CCC3,inactive
17,CC1(C)OC(C)(C)/C(=C/Nc2ccc(O)cc2)C1=O,inactive
18,COc1cc(C(=O)N/N=C(\C)c2ccc(NC(=O)Cc3ccccc3)cc2)ccc1O,inactive
19,O=C(Nc1ccc(O)cc1)c1ccccc1OCc1ccccc1,inactive
20,c1cc(CN2CCN(C3CCCCCC3)CC2)ccn1,inactive
21,O=C1CC(Nc2ccc(N3CCOCC3)cc2)C(=O)N1Cc1ccccc1 (stereo not given),inactive
22,CSc1ccccc1NC(=O)CNCCCN1CCOCC1,inactive
23,COc1cc(CC(=O)OCC(=O)Nc2ccc(N(C)C)cc2)cc(OC)c1OC,inactive
24,Cc1cc(-c2n[nH]c(=S)n2/N=C/c2cccs2)n[nH]1,inactive
